Assay results from ChEMBL document CHEMBL2218924, “A broad activity screen in support of a chemogenomic map for kinase signalling research and drug discovery” (Biochem J, 2013).

Experiments:
[1] = molecular target: Serine/threonine-protein kinase SIK1 (Homo sapiens) (UniProt P57059); settings: at 10 µM
[2] = molecular target: SRSF protein kinase 2 (Homo sapiens) (UniProt P78362); settings: at 1 µM
[3] = molecular target: SRSF protein kinase 2 (Homo sapiens) (UniProt P78362); settings: at 10 µM
[4] = molecular target: Serine/threonine-protein kinase 33 (Homo sapiens) (UniProt Q9BYT3); settings: at 1 µM
Serine/threonine-protein kinase 33 (Homo sapiens), sequence (Q9BYT3 whole entry, looked up): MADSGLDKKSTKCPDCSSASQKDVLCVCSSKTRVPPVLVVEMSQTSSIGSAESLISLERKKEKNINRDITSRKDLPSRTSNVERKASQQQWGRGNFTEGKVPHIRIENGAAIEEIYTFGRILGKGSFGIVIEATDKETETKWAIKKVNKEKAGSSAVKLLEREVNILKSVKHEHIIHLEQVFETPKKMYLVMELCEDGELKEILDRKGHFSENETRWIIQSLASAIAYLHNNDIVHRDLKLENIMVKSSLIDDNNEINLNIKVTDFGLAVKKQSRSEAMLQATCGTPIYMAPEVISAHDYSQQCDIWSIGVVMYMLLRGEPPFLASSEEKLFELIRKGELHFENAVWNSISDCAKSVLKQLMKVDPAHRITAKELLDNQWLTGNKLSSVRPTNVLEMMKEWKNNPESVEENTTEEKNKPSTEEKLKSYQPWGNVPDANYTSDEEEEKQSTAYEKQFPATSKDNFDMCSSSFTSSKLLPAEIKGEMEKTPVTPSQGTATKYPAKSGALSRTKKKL

[5] = molecular target: Serine/threonine-protein kinase 33 (Homo sapiens) (UniProt Q9BYT3); settings: at 10 µM
[6] = molecular target: Serine/threonine-protein kinase PLK2 (Homo sapiens) (UniProt Q9NYY3); settings: at 1 µM
Serine/threonine-protein kinase PLK2 (Homo sapiens), sequence (Q9NYY3 whole entry, looked up): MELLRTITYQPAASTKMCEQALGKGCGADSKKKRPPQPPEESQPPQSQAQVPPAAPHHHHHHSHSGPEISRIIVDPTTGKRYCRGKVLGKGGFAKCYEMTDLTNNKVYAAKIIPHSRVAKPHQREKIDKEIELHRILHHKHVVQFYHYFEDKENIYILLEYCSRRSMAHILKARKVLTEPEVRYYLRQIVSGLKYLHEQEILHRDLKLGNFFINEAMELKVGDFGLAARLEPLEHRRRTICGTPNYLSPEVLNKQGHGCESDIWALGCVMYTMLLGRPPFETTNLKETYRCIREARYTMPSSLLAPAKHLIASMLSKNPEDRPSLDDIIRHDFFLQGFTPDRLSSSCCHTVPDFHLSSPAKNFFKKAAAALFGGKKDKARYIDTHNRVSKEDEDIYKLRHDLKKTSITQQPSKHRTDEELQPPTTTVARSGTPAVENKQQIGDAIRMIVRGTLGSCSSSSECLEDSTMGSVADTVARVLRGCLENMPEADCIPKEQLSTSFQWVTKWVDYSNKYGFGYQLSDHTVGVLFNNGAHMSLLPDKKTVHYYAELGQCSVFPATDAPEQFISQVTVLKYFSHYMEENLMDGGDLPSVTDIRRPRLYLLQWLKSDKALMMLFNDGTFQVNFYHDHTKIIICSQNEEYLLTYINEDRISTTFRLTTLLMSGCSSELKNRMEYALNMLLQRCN

[7] = molecular target: Serine/threonine-protein kinase PLK2 (Homo sapiens) (UniProt Q9NYY3); settings: at 10 µM
[8] = molecular target: Tyrosine-protein kinase SYK (Homo sapiens) (UniProt P43405); settings: at 1 µM
[9] = molecular target: Tyrosine-protein kinase SYK (Homo sapiens) (UniProt P43405); settings: at 10 µM
[10] = molecular target: T1, Mitogen-activated protein kinase kinase kinase 7 (Homo sapiens) (UniProt O43318); settings: at 1 µM
T1 sequence (whole entry): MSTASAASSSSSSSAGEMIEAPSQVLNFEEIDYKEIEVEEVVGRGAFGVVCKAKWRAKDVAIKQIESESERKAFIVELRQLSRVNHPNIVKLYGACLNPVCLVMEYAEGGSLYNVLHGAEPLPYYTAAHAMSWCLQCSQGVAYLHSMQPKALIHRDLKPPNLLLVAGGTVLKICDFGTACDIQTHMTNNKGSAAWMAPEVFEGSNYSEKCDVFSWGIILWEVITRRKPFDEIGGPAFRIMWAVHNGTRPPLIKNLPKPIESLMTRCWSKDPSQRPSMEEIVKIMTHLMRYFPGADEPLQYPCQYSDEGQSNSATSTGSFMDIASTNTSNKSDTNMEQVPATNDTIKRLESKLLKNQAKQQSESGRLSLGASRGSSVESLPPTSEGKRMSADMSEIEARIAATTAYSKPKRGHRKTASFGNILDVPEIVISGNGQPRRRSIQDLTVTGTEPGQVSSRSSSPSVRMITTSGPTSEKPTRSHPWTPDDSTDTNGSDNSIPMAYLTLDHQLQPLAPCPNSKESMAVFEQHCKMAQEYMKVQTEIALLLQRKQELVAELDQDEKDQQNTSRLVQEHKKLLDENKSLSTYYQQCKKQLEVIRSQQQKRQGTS

[11] = molecular target: T1, Mitogen-activated protein kinase kinase kinase 7 (Homo sapiens); settings: at 10 µM
[12] = molecular target: T2, Serine/threonine-protein kinase TAO1 (Homo sapiens) (UniProt Q7L7X3); settings: at 1 µM
T2 sequence (whole entry): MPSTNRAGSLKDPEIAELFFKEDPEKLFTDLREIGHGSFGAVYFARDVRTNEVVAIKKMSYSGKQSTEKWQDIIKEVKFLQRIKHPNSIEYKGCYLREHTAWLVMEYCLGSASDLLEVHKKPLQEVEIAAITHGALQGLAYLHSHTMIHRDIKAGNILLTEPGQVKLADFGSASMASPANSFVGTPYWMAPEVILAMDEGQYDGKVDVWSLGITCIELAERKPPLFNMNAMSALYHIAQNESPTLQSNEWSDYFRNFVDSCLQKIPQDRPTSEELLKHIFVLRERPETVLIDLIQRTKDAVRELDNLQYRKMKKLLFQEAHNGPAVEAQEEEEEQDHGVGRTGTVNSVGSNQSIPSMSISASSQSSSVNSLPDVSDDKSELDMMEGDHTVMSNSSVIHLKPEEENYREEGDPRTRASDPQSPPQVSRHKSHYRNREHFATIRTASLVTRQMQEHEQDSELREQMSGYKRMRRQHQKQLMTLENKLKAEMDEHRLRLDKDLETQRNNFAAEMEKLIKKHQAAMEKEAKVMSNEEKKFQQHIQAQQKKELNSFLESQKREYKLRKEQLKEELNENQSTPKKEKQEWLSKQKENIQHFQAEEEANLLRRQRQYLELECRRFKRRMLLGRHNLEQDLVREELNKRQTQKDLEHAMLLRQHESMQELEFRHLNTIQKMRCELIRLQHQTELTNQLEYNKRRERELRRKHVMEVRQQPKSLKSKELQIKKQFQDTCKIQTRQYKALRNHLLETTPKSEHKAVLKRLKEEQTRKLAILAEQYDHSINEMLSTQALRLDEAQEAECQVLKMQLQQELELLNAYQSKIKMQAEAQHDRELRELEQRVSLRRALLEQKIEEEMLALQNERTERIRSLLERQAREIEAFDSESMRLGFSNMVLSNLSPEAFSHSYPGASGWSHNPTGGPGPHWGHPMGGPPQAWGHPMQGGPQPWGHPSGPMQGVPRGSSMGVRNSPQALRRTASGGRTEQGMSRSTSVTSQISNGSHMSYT

[13] = molecular target: T2, Serine/threonine-protein kinase TAO1 (Homo sapiens); settings: at 10 µM
[14] = molecular target: T3, Serine/threonine-protein kinase TAO2 (Homo sapiens) (UniProt Q9UL54); settings: at 1 µM
T3 sequence (whole entry): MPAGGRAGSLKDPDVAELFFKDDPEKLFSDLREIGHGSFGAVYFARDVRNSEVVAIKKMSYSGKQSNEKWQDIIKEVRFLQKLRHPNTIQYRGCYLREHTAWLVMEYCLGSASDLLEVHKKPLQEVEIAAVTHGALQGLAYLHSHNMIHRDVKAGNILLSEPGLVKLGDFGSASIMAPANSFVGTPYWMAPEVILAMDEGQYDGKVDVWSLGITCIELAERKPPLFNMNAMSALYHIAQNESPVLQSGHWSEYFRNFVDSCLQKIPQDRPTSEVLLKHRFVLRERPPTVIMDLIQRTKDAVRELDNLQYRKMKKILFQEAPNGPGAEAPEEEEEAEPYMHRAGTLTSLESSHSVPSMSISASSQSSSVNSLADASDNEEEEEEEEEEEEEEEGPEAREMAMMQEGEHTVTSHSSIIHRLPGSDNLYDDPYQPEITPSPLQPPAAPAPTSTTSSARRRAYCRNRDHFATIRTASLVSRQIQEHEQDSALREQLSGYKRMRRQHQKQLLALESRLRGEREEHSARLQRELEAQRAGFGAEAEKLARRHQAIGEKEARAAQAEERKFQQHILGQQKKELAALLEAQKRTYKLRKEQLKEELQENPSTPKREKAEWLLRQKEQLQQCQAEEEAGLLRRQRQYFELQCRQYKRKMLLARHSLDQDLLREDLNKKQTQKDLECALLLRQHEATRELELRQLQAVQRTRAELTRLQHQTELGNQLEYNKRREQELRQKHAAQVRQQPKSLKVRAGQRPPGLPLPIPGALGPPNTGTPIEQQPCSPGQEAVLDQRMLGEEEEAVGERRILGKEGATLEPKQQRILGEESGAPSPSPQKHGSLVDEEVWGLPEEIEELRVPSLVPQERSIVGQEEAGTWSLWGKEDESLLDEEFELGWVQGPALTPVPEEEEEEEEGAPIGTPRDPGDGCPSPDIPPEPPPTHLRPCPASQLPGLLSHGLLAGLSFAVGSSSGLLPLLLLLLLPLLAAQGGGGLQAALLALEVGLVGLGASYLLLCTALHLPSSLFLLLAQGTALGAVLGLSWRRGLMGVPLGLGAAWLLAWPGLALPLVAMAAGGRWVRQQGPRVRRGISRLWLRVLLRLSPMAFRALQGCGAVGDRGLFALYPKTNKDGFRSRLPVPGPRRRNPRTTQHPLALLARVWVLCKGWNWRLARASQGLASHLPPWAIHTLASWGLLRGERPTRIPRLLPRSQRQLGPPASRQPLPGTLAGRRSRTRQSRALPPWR

[15] = molecular target: T3, Serine/threonine-protein kinase TAO2 (Homo sapiens); settings: at 10 µM
[16] = molecular target: T4, Serine/threonine-protein kinase TAO3 (Homo sapiens) (UniProt Q9H2K8); settings: at 1 µM
T4 sequence (whole entry): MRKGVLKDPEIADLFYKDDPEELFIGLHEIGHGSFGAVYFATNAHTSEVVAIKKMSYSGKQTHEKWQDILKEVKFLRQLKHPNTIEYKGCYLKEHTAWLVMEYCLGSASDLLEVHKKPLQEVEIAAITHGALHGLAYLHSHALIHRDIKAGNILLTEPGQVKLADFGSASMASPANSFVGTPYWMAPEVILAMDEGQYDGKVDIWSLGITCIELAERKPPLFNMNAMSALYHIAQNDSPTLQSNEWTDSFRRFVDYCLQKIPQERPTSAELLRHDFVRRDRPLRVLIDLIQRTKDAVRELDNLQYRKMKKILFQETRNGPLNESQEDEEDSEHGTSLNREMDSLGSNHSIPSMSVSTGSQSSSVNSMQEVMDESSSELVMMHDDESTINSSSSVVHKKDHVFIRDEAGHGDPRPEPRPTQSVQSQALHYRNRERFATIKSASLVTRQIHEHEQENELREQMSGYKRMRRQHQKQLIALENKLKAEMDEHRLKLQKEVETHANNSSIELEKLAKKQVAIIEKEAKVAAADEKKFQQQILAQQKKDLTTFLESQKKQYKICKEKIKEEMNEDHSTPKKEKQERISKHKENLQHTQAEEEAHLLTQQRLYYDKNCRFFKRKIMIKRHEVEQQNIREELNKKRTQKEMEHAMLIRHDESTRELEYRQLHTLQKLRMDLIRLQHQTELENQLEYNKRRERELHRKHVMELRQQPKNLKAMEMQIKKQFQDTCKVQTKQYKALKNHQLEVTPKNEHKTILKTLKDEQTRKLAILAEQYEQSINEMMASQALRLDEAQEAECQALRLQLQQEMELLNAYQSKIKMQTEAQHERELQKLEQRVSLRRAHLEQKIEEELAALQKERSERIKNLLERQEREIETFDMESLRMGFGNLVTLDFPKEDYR

[17] = molecular target: T4, Serine/threonine-protein kinase TAO3 (Homo sapiens); settings: at 10 µM
[18] = molecular target: T5, Serine/threonine-protein kinase TBK1 (Homo sapiens) (UniProt Q9UHD2); settings: at 1 µM
T5 sequence (whole entry): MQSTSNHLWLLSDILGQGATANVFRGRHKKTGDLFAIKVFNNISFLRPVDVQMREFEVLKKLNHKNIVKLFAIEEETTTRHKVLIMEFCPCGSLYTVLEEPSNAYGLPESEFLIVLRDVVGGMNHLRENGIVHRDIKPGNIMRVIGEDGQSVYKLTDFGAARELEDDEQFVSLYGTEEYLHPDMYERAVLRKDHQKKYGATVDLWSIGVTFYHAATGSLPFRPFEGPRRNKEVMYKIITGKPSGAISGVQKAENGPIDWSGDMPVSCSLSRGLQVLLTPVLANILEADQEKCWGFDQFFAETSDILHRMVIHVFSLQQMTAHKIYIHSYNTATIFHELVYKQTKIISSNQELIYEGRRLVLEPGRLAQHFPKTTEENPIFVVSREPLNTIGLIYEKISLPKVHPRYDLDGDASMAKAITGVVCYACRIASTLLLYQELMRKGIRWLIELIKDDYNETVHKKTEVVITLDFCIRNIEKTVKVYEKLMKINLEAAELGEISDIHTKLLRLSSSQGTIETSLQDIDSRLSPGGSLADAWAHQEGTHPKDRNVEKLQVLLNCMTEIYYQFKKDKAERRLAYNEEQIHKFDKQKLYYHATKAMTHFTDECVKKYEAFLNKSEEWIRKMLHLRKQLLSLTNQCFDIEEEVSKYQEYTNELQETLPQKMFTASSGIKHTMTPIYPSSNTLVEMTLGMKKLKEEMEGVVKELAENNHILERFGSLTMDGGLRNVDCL

[19] = molecular target: SRSF protein kinase 1 (Homo sapiens) (UniProt Q96SB4); settings: at 1 µM
SRSF protein kinase 1 (Homo sapiens), sequence (Q96SB4 whole entry): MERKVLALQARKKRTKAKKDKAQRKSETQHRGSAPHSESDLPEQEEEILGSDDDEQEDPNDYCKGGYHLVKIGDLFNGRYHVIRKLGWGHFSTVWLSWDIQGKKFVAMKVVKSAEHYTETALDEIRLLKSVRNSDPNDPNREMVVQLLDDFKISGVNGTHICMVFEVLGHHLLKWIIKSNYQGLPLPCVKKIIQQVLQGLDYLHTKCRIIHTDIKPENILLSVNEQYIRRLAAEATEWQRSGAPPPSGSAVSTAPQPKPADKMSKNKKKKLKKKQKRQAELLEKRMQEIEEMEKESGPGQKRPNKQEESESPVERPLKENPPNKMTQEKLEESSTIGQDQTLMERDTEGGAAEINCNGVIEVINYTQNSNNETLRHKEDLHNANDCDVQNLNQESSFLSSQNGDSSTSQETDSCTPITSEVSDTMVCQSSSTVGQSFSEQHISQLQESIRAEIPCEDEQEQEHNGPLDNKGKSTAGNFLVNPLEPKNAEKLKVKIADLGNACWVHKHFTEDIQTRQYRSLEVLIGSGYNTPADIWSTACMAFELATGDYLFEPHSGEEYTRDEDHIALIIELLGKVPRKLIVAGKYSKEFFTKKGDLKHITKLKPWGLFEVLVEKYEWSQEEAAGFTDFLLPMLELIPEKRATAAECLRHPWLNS

[20] = molecular target: SRSF protein kinase 1 (Homo sapiens) (UniProt Q96SB4); settings: at 10 µM

Serine/threonine-protein kinase SIK1 (Homo sapiens), sequence (P57059 whole entry): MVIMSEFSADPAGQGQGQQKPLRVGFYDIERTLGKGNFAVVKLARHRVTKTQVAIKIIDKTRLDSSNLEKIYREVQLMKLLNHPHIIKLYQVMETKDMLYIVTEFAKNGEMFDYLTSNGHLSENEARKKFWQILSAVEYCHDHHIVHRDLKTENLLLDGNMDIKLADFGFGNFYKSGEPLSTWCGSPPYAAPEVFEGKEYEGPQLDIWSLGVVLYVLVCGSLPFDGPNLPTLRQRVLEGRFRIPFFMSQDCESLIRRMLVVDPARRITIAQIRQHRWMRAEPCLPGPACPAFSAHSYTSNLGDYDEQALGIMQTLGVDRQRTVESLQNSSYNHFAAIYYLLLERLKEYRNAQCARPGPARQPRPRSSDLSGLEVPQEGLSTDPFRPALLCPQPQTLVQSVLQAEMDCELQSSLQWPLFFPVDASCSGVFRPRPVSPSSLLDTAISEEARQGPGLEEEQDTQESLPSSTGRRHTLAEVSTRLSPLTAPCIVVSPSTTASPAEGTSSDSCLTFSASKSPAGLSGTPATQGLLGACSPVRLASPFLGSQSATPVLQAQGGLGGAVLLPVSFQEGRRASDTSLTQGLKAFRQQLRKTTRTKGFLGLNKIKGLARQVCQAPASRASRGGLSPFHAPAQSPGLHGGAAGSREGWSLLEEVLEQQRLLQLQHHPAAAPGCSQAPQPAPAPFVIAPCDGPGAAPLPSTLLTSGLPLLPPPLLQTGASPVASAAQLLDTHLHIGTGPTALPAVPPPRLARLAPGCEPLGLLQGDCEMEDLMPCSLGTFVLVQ
SRSF protein kinase 2 (Homo sapiens), sequence (P78362 whole entry, looked up): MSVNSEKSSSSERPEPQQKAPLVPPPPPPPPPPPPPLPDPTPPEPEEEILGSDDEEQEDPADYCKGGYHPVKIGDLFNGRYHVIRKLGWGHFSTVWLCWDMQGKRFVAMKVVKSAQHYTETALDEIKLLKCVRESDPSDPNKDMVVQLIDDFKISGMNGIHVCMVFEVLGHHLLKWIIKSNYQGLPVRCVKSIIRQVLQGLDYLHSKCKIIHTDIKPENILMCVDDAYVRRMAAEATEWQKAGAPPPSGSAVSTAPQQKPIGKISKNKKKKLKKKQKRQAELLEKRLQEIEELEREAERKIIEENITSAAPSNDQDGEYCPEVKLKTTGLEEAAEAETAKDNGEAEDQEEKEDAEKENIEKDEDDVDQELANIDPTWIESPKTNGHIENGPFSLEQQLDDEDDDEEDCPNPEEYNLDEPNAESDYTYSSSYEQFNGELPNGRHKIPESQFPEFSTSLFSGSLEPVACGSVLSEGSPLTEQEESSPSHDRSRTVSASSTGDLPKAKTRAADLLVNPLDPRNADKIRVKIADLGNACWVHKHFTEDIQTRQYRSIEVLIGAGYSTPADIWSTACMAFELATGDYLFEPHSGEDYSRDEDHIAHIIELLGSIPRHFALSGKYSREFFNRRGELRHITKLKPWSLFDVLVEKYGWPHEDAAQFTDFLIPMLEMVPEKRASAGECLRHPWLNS

SMILES	residual activity [1]	residual activity [2]	residual activity [3]	residual activity [4]	residual activity [5]	residual activity [6]	residual activity [7]	residual activity [8]	residual activity [9]	residual activity [10]	residual activity [11]	residual activity [12]	residual activity [13]	residual activity [14]	residual activity [15]	residual activity [16]	residual activity [17]	residual activity [18]	residual activity [19]	residual activity [20]
CCCCc1c(-c2ccc(O)cc2)[nH]c2nccnc12	36%	91%	90%	99%	62%	100%	86%	50%	66%	90%	89%	36%	7%	35%	30%	62%	68%	70%	–	–
O=C1Cc2c([nH]c3ccc([N+](=O)[O-])cc23)-c2ccccc2N1	68%	–	–	–	–	–	–	–	–	–	–	54%	30%	–	–	–	–	51%	105%	–
CCN(CC)CCNC(=O)c1c(C)[nH]c(/C=C2\C(=O)Nc3ccc(Cl)cc32)c1C	5%	98%	78%	33%	6%	98%	58%	–	33%	4%	-3%	71%	18%	–	–	79%	24%	15%	–	–
O=C(c1ccccc1)c1ccc(N2CCOCC2)cc1O	95%	100%	94%	89%	98%	–	–	124%	93%	100%	95%	–	91%	–	–	–	92%	91%	–	–
COc1ccc2c(c1)c(C1=C(c3c[nH]c4ccccc34)C(=O)NC1=O)cn2CCCN(C)C	34%	–	–	71%	22%	–	–	113%	69%	82%	53%	–	33%	–	28%	82%	37%	59%	97%	56%
Cn1sc(=O)n(Cc2ccccc2)c1=O	83%	93%	76%	95%	88%	–	–	–	–	85%	79%	87%	85%	95%	91%	91%	91%	61%	83%	91%
Nc1ncnc2c1c(-c1ccc(Oc3ccccc3)cc1)cn2C1CCCC1	27%	93%	90%	87%	57%	97%	93%	109%	59%	–	81%	94%	81%	–	77%	92%	77%	61%	104%	103%
